Shown are actives, neighbours in structure and some others; about 17% of the full set was active somewhere.
TGFb inhibitor: blocks TGF-b signaling. Potency, µM (top dose mostly 46.1 µM), most hits filed as inhibitors. AID 588855. actives 1.2% (n = 410,000). HepG2 CAGA-GFP TGF-b/SMAD3 reporter, GFP fluorescence, 18 h; TGF-beta stimulated, 500 pg/mL final; also: nearly all actives have a fitted effect of over 65% in size
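HEPG2 CAGA-GFP, 1000 cells/well; 2 h settle, 37 C; cpd via pin tool; TGF-b 500 pg/mL final; 18 h, 37 C; GFP imaging ex488/em500-530; %Activity normalised to -TGF-b and +DMSO controls; CRC fit, curve class.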
HepG2 viability: counter-screen for TGF-b inhibitors: cytotoxicity in HepG2 cells. AID 588856. HepG2 CAGA-GFP viability, ATP luminescence, 18 h. actives 0.76% (n = 410,000). Potency, µM (series often up to 46.1 µM), usual class: cytotoxic
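CellTiter-Glo luminescence gave cytotoxicity after 18 hours at 37 degrees C. The cells were HepG2 CAGA-GFP in 1% FBS DMEM, stimulated with 500 pg/mL TGF-beta after compound addition. %Activity was normalised to no-cell wells (complete cell-killing) and DMSO (no toxicity), and curves were fitted and classified.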
DT40 TDP1 CPT: DT40-hTDP1 cell growth loss with CPT. actives 12% (n = 420,000). chicken DT40 Tdp1-/-;hTDP1 cells + 20 nM CPT, ATP luminescence, 48 h. Potency, µM (titrated, usually from 46.2 µM), most hits filed as inhibitors. AID 686979; also: nearly all actives have a fitted effect of over 55% in size
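Cell growth measured by CellTiter-Glo luminescence after a minimum 48 h, 37 C compound exposure with 20 nM CPT in Tdp1-knockout DT40 cells stably expressing hTDP1, seeded 400/well; qHTS titration format.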
ATXN viability: viability counter-screen for ATXN expression inhibitors | actives 0.49% (n = 400,000) | S2 cells (HEK-293 line with an ATXN2-luciferase reporter) viability, CellTiter-Fluor protease fluorescence, 24 h | Potency, µM (top dose mostly 56.7 µM), usual class: cytotoxic | AID 651635; also: nearly all actives have a fitted effect of over 40% in size
TDP1 cell noCPT: qHTS for Inhibitors of human tyrosyl-DNA phosphodiesterase 1 (TDP1): qHTS in cells in absence of CPT | actives 15% (n = 420,000) | AID 686978, 2013 | Potency, µM (top dose mostly 46.2 µM), most hits filed as inhibitors | DT40 Tdp1-/- hTDP1 cells, no CPT, ATP luminescence, 48 h; also: nearly all actives have a fitted effect of over 55% in size
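A cellular qHTS used chicken DT40 cells lacking endogenous Tdp1 but carrying stably transfected human TDP1. Compounds were applied without camptothecin, and cell growth kinetics were judged by ATP-dependent luminescence after ≥48 hr.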
ATXN2 expr inh: ATXN2 expression inhibition; Potency, µM (titrated, usually from 57 µM), actives largely listed as inhibitors; HEK-293 ATXN2-luciferase reporter, luminescence, 24 h; actives 0.72% (n = 360,000); also: nearly all actives have a fitted effect of over 55% in size
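qHTS (up to 57 uM final) was run with 24 h compound exposure of reporter cells at 37 °C. Each well was multiplexed: SteadyGlo luminescence measured ATXN2-luciferase expression after a fluorogenic Gly-Phe-AFC viability readout (25 uM final).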
Numbers stand for hits; 0 = inactive; ? = inconclusive; - = no result shown; [ ] = dose if it differs, or a comment. Calls follow the shape of the dose curve; as a rule, active = well fitted curve in the direction sought with a large enough effect; inconclusive = small, poorly fitted or top-dose-only effect, or another doubt; inactive = no such curve, though single readings can be large; an effect the other way counts as inactive or inconclusive.

SMILES | TGFb inhibitor | HepG2 viability | DT40 TDP1 CPT | ATXN viability | TDP1 cell noCPT | ATXN2 expr inh
Cc1cc(OCC(=O)NN2C(=O)c3ccccc3C2=O)ccc1Cl | 0 | 0 | 0 | 0 | ? | -
NC(c1csc(Nc2nccc(C(F)(F)F)n2)n1)C1CCCCC1 (stereo unspecified) | ? | 0 | ? | 0 | 11.6µM | ?
CC1=CC(C)(C)NC(=S)N1c1ccccc1C | 0 | 0 | ? | 0 | 26µM | 0
COc1nnc(-c2ccc(N3CCCCC3)c(N)c2)c2ccccc12 | 0 | 0 | 7.3µM | 0 | 8.2µM | 0
O=C(NC(=S)Nc1ccc(S(=O)(=O)N2CCCCC2)cc1)c1cccs1 | ? | 0 | 26µM | 0 | 18µM | 0
O=S(=O)(Nc1ncnc2scc(-c3ccc(F)cc3)c12)c1cc(F)ccc1F | ? | 0 | ? | 0 | 29.1µM | -
CCOC(=O)C1(CC2CC2)CCN(C(=O)c2cc(C)nc3ccc(CC)cc23)CC1 | 0 | 0 | 20.6µM | 0 | 18.4µM | 0
CN(C)CCCN1C(=O)c2cccc3c([N+](=O)[O-])ccc(c23)C1=O | ? | 0 | 2.31µM | - | 2.31µM | ?
CN(C(=O)c1cncc(Br)c1)c1c(N)n(Cc2ccccc2)c(=O)[nH]c1=O | 0 | 0 | 0 | 0 | 0 | 0
CC(C)(C)c1cc(NS(=O)(=O)c2ccc(Br)s2)no1 | 0 | 0 | 0 | 0 | 0 | 0
c1nc(NC2CCNCC2)c2cc(-c3ccoc3)ccc2n1 | - | - | ? | - | 0 | -
CCC(=O)N1CCc2cc(S(=O)(=O)CCC(=O)Nc3ccc(OC)cc3)ccc21 | 0 | 0 | 0 | 0 | 0 | -
CCc1nn(-c2ccccc2)c2nc(-c3ccc(O)cc3)c3cc(OC)c(OC)cc3c12 | 0 | 0 | 0 | 0 | 0 | 0
COc1cccc(N2CCN(C(=O)c3ccc(CSc4nc5ccncc5[nH]4)cc3)CC2)c1 | ? | 0 | 18µM | ? | 18µM | 0
COc1ccc(NC(=O)C2Cc3c(-c4cccc(C(N)=O)c4)ccnc3O2)cc1 (stereo unspecified) | 0 | 0 | 5.8µM | 0 | 3.66µM | 0
O=C(C1=C[C@@H](C2CC2)C[C@@H](OCc2ccc(CO)cc2)O1)N1CCN(Cc2ccc3c(c2)OCO3)CC1 | 0 | 0 | ? | 0 | 21µM | 0
O=S(=O)(O)CCCS(=O)(=O)O | - | - | 0 | - | 0 | -
O=C(CNC(=O)c1ccc(S(=O)(=O)N2CCCC2)cc1)N/N=C/c1ccco1 | 0 | 0 | 0 | 0 | ? | -
Cc1ccc(N(CC(=O)N2CCN(c3cc(Cl)ccc3C)CC2)S(=O)(=O)c2c(C)noc2C)cc1 | ? | 0 | 20.6µM | 0 | 9.2µM | 0
COc1ccc(Cc2c(Cl)ncnc2Cl)cc1 | 0 | 0 | 0 | 0 | ? | 0
CCc1nc2cc(C(=O)NC3CCS(=O)(=O)C3)cc(NC(=O)c3ccccc3OC)c2n1C (stereo unspecified) | - | - | 0 | 0 | 0 | -
Cc1cnc(C)c(-c2cc(F)cc3c2OC(CNC(=O)C2CCOC2)C3)n1 (stereo unspecified) | - | - | 0[9.04 µM] | 0 | 0 | -
Cc1ccc(S(=O)(=O)NNc2ccccc2)c(C)c1 | 0 | 0 | ? | 0 | 18µM | 0
CCc1nn2c(-c3ccccc3OC)ccnc2c1-c1ccc(F)cc1 | ? | 0 | 23.1µM | 0 | ? | ?
CSCCC(NC(=O)c1ccco1)C(=O)NCC1CCCO1 (stereo unspecified) | 0 | 0 | 0 | 0 | 3.26µM | -
SMILES | TGFb inhibitor | HepG2 viability | DT40 TDP1 CPT | ATXN viability | TDP1 cell noCPT | ATXN2 expr inh
O=C(Cn1nc([N+](=O)[O-])nc1Br)NC(c1ccccc1)c1ccccc1 | 0 | 0 | 20.6µM | ? | 16.4µM | 0
COc1cc2c(=O)n(Cc3ccccc3Cl)c(=O)n(CC(=O)Nc3ccccc3)c2cc1OC | 0 | 0 | ? | 0 | ? | 0
COc1cc(OC)cc(C(=O)Nc2ccccc2-c2nc3ccccc3s2)c1 | 0 | 0 | 10µM | 0 | 5.8µM | 0
COc1cc(-c2coc3c(C(=O)Nc4ccc(C(C)C)cc4)cccc23)ccc1O | ? | 0 | ? | 0 | 21µM | 0
CC(C)(C)OC(=O)N[C@@H](Cc1ccccc1)c1nnc(SCC(N)=O)o1 | 0 | 0 | 0 | 0 | 0 | -
CC(=O)Nc1ccc(NC(=O)c2ccc(-c3ccnn3C)c3ccoc23)cc1 | 0 | 0 | ? | 0 | ? | 0

Assay outcomes deposited in PubChem BioAssay by National Center for Advancing Translational Sciences (NCATS).
